Assay results taken from PubChem BioAssay (Tox21).
Where “and” joins values, the source holds several entries; their conditions need not be identical. Identical values can stand only once. Inconclusive results are not listed. Entries that show only a call come without a potency. The source holds several records for some structures; these can differ, active in one and inactive in another. Calls of active or inactive are those of the source. Calls come from the whole dose curve; as a rule, active = well fitted cell-killing curve with a large enough effect in the repeat runs; inconclusive = weak or mixed curves, or effect the other way; inactive = flat fitted curve, though single readings scatter.

assay: qHTS RealTime-Glo MT Cell Viability Assay in HEK293 cells - 24 hour (AID 1224886); conditions: RealTime-Glo luminescence; series mostly up to 76.8 µM; note: nearly all actives have a fitted effect of over 50% in size
Excerpt: National Center for Advancing Translational Sciences [NCATS]
NIH Chemical Genomics Center [NCGC]
U.S. Environmental Protection Agency [EPA]
National Institutes of Environmental Health Sciences [NIEHS]
National Toxicology Program [NTP]
U.S. Food and Drug Administration [FDA]
Measure of cell viability is critical in the cell-base assay. Analysis of cell viability is necessary for the characterization of cell responses to cytotoxic drugs and environmental stress. A RealTime-Glo MT Cell Viability Assay to monitor cell viability in real time of continues cell culture during 40 hours of compound treatment was used to screen Tox21 10K library compounds in Hek293 cells. The RealTime-Glo MT Cell Viability Assay is a nonlytic, homogeneous, bioluminescent method to measure cell viability in real time using a simple, plate-based method. The assay involves adding NanoLuc luciferase and a cell-permeant prosubstrate to cells in culture. Viable cells reduce the proprietary prosubstrate to generate a substrate for NanoLuc luciferase. This substrate diffuses from cells into the surrounding culture medium, where it is rapidly used by the NanoLuc Enzyme to produce a luminescent signal. The signal correlates with the number of viable cells, making the assay well suited for cytotoxicity studies.
Tox21 Assay Protocol Summary:
The mixture of Hek293 cell suspension and reagents were dispensed at 600cells/6 ul/well in 1536-well tissue culture treated black solid bottom plates using a Multidrop dispenser. After the assay plates were incubated at a 37 C/5% CO2 incubator for 5 hours, 23 nL of compounds dissolved in DMSO, positive and negative controls was transferred to the assay plate by a pintool work station. The plates were incubated at 37 C for 40 hours. The luminescence intensity were measured at 0h, 8h, 16h, 24h, 32h and 40h time points using ViewLux plate reader during compound treatment.
Potency is the fitted concentration of half-maximal effect.

SMILES | Potency
CC(=O)c1ccc(S(=O)(=O)NC(=O)NC2CCCCC2)cc1 | inactive
NC(=O)N/N=C/c1ccc([N+](=O)[O-])o1 | inactive
C[C@]12C=CC(=O)C=C1CC[C@@H]1[C@@H]2C(=O)C[C@@]2(C)[C@H]1CC[C@]2(O)C(=O)CO | inactive
CCCCC/C(C=O)=C\c1ccccc1 | inactive
NCCNc1cccc2ccccc12 | 48.9 µM (active) and 47.8 µM (active) and inactive
N[C@@H](Cc1c[nH]c2ccc(O)cc12)C(=O)O | inactive
CCN(CC)CCOC(=O)c1ccc(N)cc1 | inactive
C1CNCCN1 | inactive
C/C=C/c1ccc(O)c(OC)c1 | inactive
CC(C)(C)CC(C)(C)c1ccc(O)c(-n2nc3ccccc3n2)c1 | 49.7 µM (active) and inactive
COC(=O)c1ccc(C=O)cc1 | inactive
NC(=O)c1ccc([N+](=O)[O-])cc1Cl | inactive
CC1(C)O[C@@H]2[C@@H](CO[C@@]3(COS(N)(=O)=O)OC(C)(C)O[C@@H]23)O1 | inactive
CN(C)Cc1cc(CN(C)C)c(O)c(CN(C)C)c1 | inactive
C[C@]12CC[C@@H]3c4ccc(O)cc4CC[C@H]3[C@@H]1CCC2=O | inactive
CCCCCCCC(=O)OCC(O)CO (stereo not given) | inactive
CC(C)CC(C)CC(O)CC(C)C (stereo not given) | inactive
NC(N)=NC(N)=NCCc1ccccc1 | inactive
Cn1cnc2c1c(=O)[nH]c(=O)n2C | inactive
COc1cc(C=O)ccc1O | inactive

SMILES | Potency
CCOC(=O)C(C)(C)Oc1ccc(Cl)cc1 | inactive
Cc1cccc(C)c1O | inactive
CCCCNC(=O)NS(=O)(=O)c1ccc(N)cc1 | inactive
C=C(C)OC(C)=O | inactive
NC(=O)NO | inactive
O=c1c(-c2ccc(O)cc2)coc2cc(O)cc(O)c12 | 24.5 µM (active)
Oc1cccc(O)c1 | inactive
NC(=O)OCC(COC(N)=O)c1ccccc1 | inactive
Cc1ccc(O)c(-n2nc3ccccc3n2)c1 | inactive
CC(C)=CCC/C(C)=C/CO | inactive
CCCCOCCOCCSC#N | inactive
C[C@]12CC[C@@H]3c4ccc(O)cc4C[C@@H](CCCCCCCCCS(=O)CCCC(F)(F)C(F)(F)F)[C@H]3[C@@H]1CC[C@@H]2O (stereo not given in full) | 43.6 µM (active)
CCn1cc(C(=O)O)c(=O)c2ccc(C)nc21 | inactive
O=C(O)CN(CC(=O)O)CC(=O)O | inactive
COc1ccccc1O | inactive
Cc1cccc(Nc2cc(Cl)nc(SCC(=O)O)n2)c1C | inactive
NC(=O)N1c2ccccc2C=Cc2ccccc21 | inactive
O=c1cc[nH]c(=O)[nH]1 | inactive
CCc1cc(C(N)=S)ccn1 | inactive
CN/C(=C\[N+](=O)[O-])NCCSCc1ccc(CN(C)C)o1 | inactive
